# Measured values as given in PubChem BioAssay (NCATS).
# Records with an inconclusive call do not appear. Activity calls are given as the source filed them. The call rests on the fitted dose curve; in most records, active means well fitted inhibition curve with a large enough effect; inconclusive means small, poorly fitted or top-dose-only effect; inactive means no such curve, though single readings can be large or run the other way.
# Biological target: Cytochrome P450 2D6 (Homo sapiens) (UniProt P10635)
# Test: qHTS Assay for Inhibitors and Substrates of Cytochrome P450 2D6 (AID 891); further: nearly all actives have a fitted effect of over 60% in size
# Details: recombinant CYP2D6, luciferin-ME EGE luminescence; series mostly up to 57.1 µM
# Procedure, shortened: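 Luminescent read-out of luciferin formed by 5 nM human CYP2D6 demethylating 30 uM Luciferin-ME EGE (Km level) over 60 min at room temperature after NADPH regeneration addition. Data normalized to full inhibition by 1.43 uM quinidine.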
# Potency means the concentration at half of the fitted maximal effect.
# Sequence of Cytochrome P450 2D6 (Homo sapiens) (P10635 whole entry, looked up): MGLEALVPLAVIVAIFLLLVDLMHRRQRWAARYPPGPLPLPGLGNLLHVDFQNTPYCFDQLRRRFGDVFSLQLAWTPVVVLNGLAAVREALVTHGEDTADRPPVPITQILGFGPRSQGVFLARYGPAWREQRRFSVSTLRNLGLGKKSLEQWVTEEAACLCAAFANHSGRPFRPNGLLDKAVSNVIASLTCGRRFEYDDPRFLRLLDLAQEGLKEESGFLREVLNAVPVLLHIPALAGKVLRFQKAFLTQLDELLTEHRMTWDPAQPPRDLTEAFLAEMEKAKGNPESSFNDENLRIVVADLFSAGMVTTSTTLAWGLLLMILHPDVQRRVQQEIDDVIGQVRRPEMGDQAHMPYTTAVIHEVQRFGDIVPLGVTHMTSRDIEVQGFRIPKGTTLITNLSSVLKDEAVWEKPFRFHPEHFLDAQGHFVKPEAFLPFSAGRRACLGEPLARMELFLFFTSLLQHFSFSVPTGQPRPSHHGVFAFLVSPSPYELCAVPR
row,SMILES,Potency
1,COc1ccc2nc3c(cc2c1)Cc1ccccc1-3,6.31 µM (active)
2,c1ccc2c(c1)Cc1cc3cc4c(cc3nc1-2)OCO4,1.26 µM (active)
3,C[C@@H](C(=O)Nc1ccc2ccccc2c1)[C@H]1C[C@]1(C)[C@H](NP(=O)(c1ccccc1)c1ccccc1)c1ccccc1,0.794 µM (active)
4,CC(C)C[C@@H](CC(=O)N[C@@H](CCC(=O)O)CC(=O)O)NC(=O)[C@@H]1CCCC[C@H]1NC(=O)C[C@H](CCCN)NC(=O)C[C@H](CO)NC(=O)[C@@H]1CNCC[C@H]1N,inactive
5,CCCCCCN(C(=O)CCCCCN1C(=O)NC(c2ccc(-c3ccccc3)cc2)C(C(=O)OCc2ccccc2)=C1C)C(C(=O)NCCCC)c1ccc(OCC(=O)OC)c(C(=O)OC)c1 (stereo not given),inactive
6,CCC[C@@H]1C[C@@]1(CCC)C(NC(=O)c1ccco1)c1ccc(Cl)cc1 (stereo not given in full),3.98 µM (active)
7,CCCCCC1=C2CNC(CC(C)C)(C(=O)OC)C=C2C(C)C1=O (stereo not given),5.01 µM (active)
8,CC(C)C[C@@H](CC(=O)N[C@H](CC(=O)N[C@@H]1CCCC[C@H]1C(=O)N[C@H](CC(=O)N[C@@H](CCC(=O)O)CC(=O)O)CC(C)C)C(C)C)NC(=O)[C@@H]1CCCC[C@H]1N,inactive
9,OC1c2ccccc2-c2nc3ccccc3cc21 (stereo not given),20 µM (active)
10,c1ccc2c(c1)Cc1cc3ccccc3nc1-2,12.6 µM (active)
11,CC[C@H]1C(=O)OC[C@@H]1Cc1cncn1C,inactive
12,CC[C@@H]1OC(=O)[C@@H](C)[C@H](O[C@@H]2C[C@@](C)(OC)[C@@H](O)[C@H](C)O2)[C@H](C)[C@H](O[C@@H]2O[C@@H](C)C[C@@H](N(C)C)[C@H]2O)[C@@](C)(O)C[C@H](C)C(=O)[C@@H](C)[C@H](O)[C@@]1(C)O,inactive
13,CC(C)C[C@@H](CC(=O)N[C@H](CC(=O)N[C@@H]1CCNC[C@H]1C(=O)N[C@H](CC(=O)N[C@@H](CCC(=O)O)CC(=O)O)Cc1ccccc1)C(C)C)NC(=O)[C@@H]1CNCC[C@H]1N,inactive
14,CC(C)[C@@H](CC(=O)N[C@@H]1CCNC[C@H]1C(=O)N[C@H](CC(=O)N[C@@H](CCC(=O)O)CC(=O)O)Cc1c[nH]c2ccccc12)NC(=O)C[C@H](Cc1ccccc1)NC(=O)[C@@H]1CNCC[C@H]1N,inactive
15,C[C@@H](C(=O)Nc1ccc2ccccc2c1)[C@H]1C[C@]1(C)[C@H](NS(=O)(=O)c1ccc2ccccc2c1)c1ccccc1,3.16 µM (active)
